Experimental data from PubChem BioAssay AID2099 (Broad Institute, 2009).
The campaign covered roughly 330,000 compounds. About 230 (0.07%) were called active. The sample holds actives, similar compounds and a random draw of the others, so the mix is not that of the screen.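 Rule for the calls: active = more than half of a compound's replicate wells show inhibition beyond 50%, single wells judged on their own value; inconclusive = some, but no more than half, of replicates pass 50% inhibition; inactive = no replicate passes 50% inhibition.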

The molecules below were run against Lysine-specific demethylase 4C (Homo sapiens) (UniProt Q9H3R0) (assay: inhibitors of GASC-1 histone demethylase, primary screen, biochemical, fluorescence, DELFIA europium (AID 2099;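 note: signal counts dimethyl H3K9 product captured on neutravidin plate; 0% = median of DMSO wells and 100% = 0.3 times that DMSO median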)). Details: GST-JMJD2C(1-420) H3K9me3 demethylation, at 2.35 µM, stronger effect = higher value.
Lysine-specific demethylase 4C (Homo sapiens), sequence (Q9H3R0 1-420 limits assumed): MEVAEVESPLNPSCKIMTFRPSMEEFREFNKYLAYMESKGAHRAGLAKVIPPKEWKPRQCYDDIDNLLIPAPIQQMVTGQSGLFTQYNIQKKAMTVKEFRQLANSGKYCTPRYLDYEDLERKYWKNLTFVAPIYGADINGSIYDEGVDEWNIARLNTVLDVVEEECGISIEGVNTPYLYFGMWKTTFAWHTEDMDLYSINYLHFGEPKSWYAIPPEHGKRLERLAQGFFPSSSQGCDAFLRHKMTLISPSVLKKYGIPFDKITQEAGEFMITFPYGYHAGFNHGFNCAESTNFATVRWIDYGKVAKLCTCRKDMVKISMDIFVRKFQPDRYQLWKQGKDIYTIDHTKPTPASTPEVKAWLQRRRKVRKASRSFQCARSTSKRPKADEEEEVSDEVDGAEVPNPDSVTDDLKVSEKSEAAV

inhibition, inactive:
COc1ccc(CNC(=O)C(=O)N2CCC3(CC2)OCCN3S(=O)(=O)c2ccc(C)cc2)cc1 28.1%
CN(C)c1nc(N)nc(CSc2nnnn2-c2cccc3ccccc23)n1 -13.8%
Cc1cc(C)c(S(=O)(=O)N2CCOCC2)cc1C 8.81%
CCCCCOC(=O)C1=C(C)Nc2nnnn2C1c1ccc(OC)c(OC)c1OC (centres undefined) -7.05%
O=C(CN1CCCCCC1)Nc1ccc(Br)cc1Br 7.23%
CC(C)n1c(=S)[nH]c2cc(C(F)(F)F)ccc21 9.24%
COc1ccccc1C(=O)Nc1cccc(C(=O)N2CCOCC2)c1 4.92%
CCCCN1CCNC1=S 0.223%
COc1cccc(NC(=O)CN(C)CC(=O)c2c(N)n(Cc3ccccc3)c(=O)n(C)c2=O)c1 -0.288%
CN(C)S(=O)(=O)c1ccc(N2CCCC2=O)c([N+](=O)[O-])c1 7.65%
O=C(CN1C(=O)NC2(CCCCCC2)C1=O)NCc1ccc(F)cc1 2.24%
CCCCn1c(N)c(N(CC(C)C)C(=O)c2ccc(-n3c(C)ccc3C)cc2)c(=O)[nH]c1=O -11.1%
Cc1ccc2nc(C)c3c(c2c1)N(c1ccccc1)CC3 0.549%
Cc1cc(=O)n2nc(N3CCC(C(=O)Nc4c(F)c(F)c(F)c(F)c4F)CC3)sc2n1 1.58%
CCOc1ccccc1NC(=O)NC1CCCCCCC1 3.73%
Cc1nn(Cc2ccc(F)cc2)c(C)c1NC(=O)c1noc2c1CCc1ccccc1-2 -8.11%
Cc1ccc(C)c(NC(=O)CCC(=O)N/N=C2/CC(=O)CC(C)(C)C2)c1 3.28%
CN(Cc1ccccc1)C(=O)C(=O)c1cn(CC(=O)N2CCCC2)c2ccccc12 11.9%
c1cc(-c2nn[nH]n2)ccc1CN1CCCCC1 12.9%
CCC(=O)NC(Nc1cc(C)ccn1)(C(F)(F)F)C(F)(F)F -10.4%
O=C(CC(NS(=O)(=O)c1ccc(Cl)cc1)c1ccco1)NC1CCCC1 (centres undefined) -10.3%
CC(=O)NCCc1ccc(S(=O)(=O)Nc2ccc(C)c(S(=O)(=O)N3CCOCC3)c2)cc1 -18.7%
Cc1ccsc1/C=N/n1c(=S)[nH]nc(C)c1=O -1.06%

inhibition, active:
O=C(OCC1O[C@@H](OC(=O)c2cc(O)c(O)c(O)c2)[C@@H](OC(=O)c2cc(O)c(O)c(O)c2)[C@@H](OC(=O)c2cc(O)c(O)c(O)c2)[C@@H]1OC(=O)c1cc(O)c(O)c(O)c1)c1cc(O)c(O)c(O)c1 (some centres undefined) 97.3%
